Out of some 310,000 compounds screened, about 1,900 (0.61%) were called active. Not shown: some 8% with an inconclusive outcome. The call rests on the fitted dose curve; tested in A549 cells. The sample as a whole holds a higher share of actives than the screen did.
test: qHTS for Stage-Specific Inhibitors of Vaccinia Orthopoxvirus: mCherry Reporter Primary qHTS; details: Vaccinia virus mCherry reporter infection, fluorescence; series mostly up to 36.5 µM; activity change, negative = inhibition: at the top concentration; further: nearly all actives have a fitted effect of over 35% in size
On the % scale 0 is the no-effect control and ±100 the full control effect; potency means the concentration at half of the fitted maximal effect.

| Structure (SMILES) | outcome | Potency | activity change, negative = inhibition |
| --- | --- | --- | --- |
| COC(=O)N/N=C/c1ccc(/C=N/NC(=O)OC)cc1 |  |  | -8.87% (inactive) |
| CCNc1nc(NCC)nc(N/N=C/c2ccc(O)c(OC)c2)n1 |  |  | -15.6% (inactive) |
| CCOC(=O)C1=CCC(c2ccc(F)cc2)N(S(=O)(=O)c2ccc(C)cc2)C1 (centres undefined) |  |  | 18.9% (inactive) |
| COc1cc2nc(N3CCCN(C)CC3)nc(NC3CC3)c2cc1OC |  |  | -9.78% (inactive) |
| CC(C)NC(=S)NN=C1CCCCCCCCCCC1 |  |  | -5.08% (inactive) |
| Cc1cc2c(cc1C)N1C(=O)c3cc4ccccc4cc3NC(=O)C1C(=O)N2 (centres undefined) |  |  | 11.5% (inactive) |
| Cc1ccc(SCc2c(C(=O)N/N=C/c3cccnc3)nnn2-c2nonc2N)cc1 |  |  | -10.8% [at 7.34 µM] (inactive) |
| CSc1ccc(CN2CCC2(C)C(=O)Nc2ccc(C)c(O)c2)cc1 (centres undefined) |  |  | -10.1% (inactive) |
| CC(C)Oc1c(Br)cc(Br)cc1/C=N/NC(N)=S |  | 3.98 µM (active) |  |
| OC[C@@H]1CN(Cc2ccncc2)C[C@H](n2cnc3c(N4CCN(c5ccccc5)CC4)ncnc32)O1 |  | 11.2 µM (active) |  |
| CC1C(C)N(C(=O)CCl)c2ccccc2N1C(=O)CCl (centres undefined) |  | 8.91 µM (active) |  |
| C(=Nc1ccc(/C=C/c2ccnc3ccccc23)cc1)c1cc2c3c(c1)CCCN3CCC2 |  |  | 12% (inactive) |
| COc1c(Cl)cc(Cl)cc1C(=O)Nc1cccc2cccnc12 | inactive |  |  |
| COc1ccc(-c2cc3nc(NCCOc4ccccc4)ccn3n2)cc1 |  |  | 18.9% (inactive) |
| CCOC(=O)[C@]12CCCC=C1N(CCC1=CCCCC1)C(=O)[C@H](CC(=O)N1CCCCC1)C2 |  |  | -13.6% (inactive) |
| COc1ccc(Cc2nnc(N/N=C/c3ccccc3O)[nH]c2=O)cc1OC |  | 1.26 µM (active) |  |
| Cc1[nH]c2ccccc2c1C(=O)c1cc([C@H](NC(=O)OC(C)(C)C)C(C)C)sc1N |  |  | -10.6% (inactive) |
| CC(C)C1CCN(C(=O)C2CCC(=O)N(C3CCCCCC3)C2)CC1 (centres undefined) |  |  | -22.2% (inactive) |
| Cc1cc(C)nc(N/N=C/c2ccncc2)n1 |  |  | -2.46% (inactive) |
| COc1ccccc1CNc1nc(Nc2ccccc2Cl)c2sccc2n1 |  |  | 7.85% (inactive) |
| O=C(Nc1ccccc1Cl)O/N=C(/c1ccccc1)c1ccccn1 |  |  | -20.6% (inactive) |
| COc1ccc2sc(-c3ccc(N(C)C)cc3)c(-c3ccc4cc[nH]c4c3)c2c1 |  |  | -13.9% (inactive) |
| CC(C)C[C@@H]1Cc2[nH][nH]c(=O)c2[C@H](CCc2ccccc2)O1 |  |  | -12.1% (inactive) |
| CC(C)c1cc(C(=O)NC2CCCCCC2)c2ccccc2n1 |  |  | -3.55% (inactive) |
| O=C(NCc1cccc(C(F)(F)F)c1)c1ccc2sc(COCCO)nc2c1 |  |  | 21.2% (inactive) |

| Structure (SMILES) | outcome | Potency | activity change, negative = inhibition |
| --- | --- | --- | --- |
| CC(C)Nc1nc(NCCOc2ccccc2Cl)c2sccc2n1 |  |  | -28.6% (inactive) |
| COC(=O)[C@]12CCCCC=C1N(Cc1ccco1)C(=O)[C@H](CC(=O)NCCCCc1ccccc1)C2 |  |  | 8.49% (inactive) |
| CCOc1ccc(-n2c(O)c(/C=N/Nc3nc(C)cc(C)n3)c3ccccc3c2=O)cc1 |  |  | 3.78% (inactive) |
| CC(=O)c1ccc(Nc2nc(C(N)c3ccccc3Cl)cs2)cc1 (centres undefined) |  |  | -16.5% (inactive) |
| CCCCn1nnnc1C(c1cccc(OC)c1OC)N1CCN(C/C=C/c2ccccc2)CC1 (centres undefined) |  |  | 33.4% (inactive) |
| O=C(Cc1c(F)cccc1Cl)Nc1ncc([N+](=O)[O-])s1 | inactive |  |  |
| CC1(C(=O)O)CCCN(C(=O)/C=C/c2ccccc2)C1 (centres undefined) |  |  | 6.42% (inactive) |
| COc1cccc(C(=O)Nc2nc3ccc(S(C)(=O)=O)cc3s2)c1 |  |  | -13% (inactive) |
| CN(C)CCNC(=O)Nc1cccc(Cl)c1Cl |  |  | -4.83% (inactive) |
| SCc1nc2ccc(Cl)cc2[nH]1 |  |  | -20.9% (inactive) |
| CC1=C(C(=O)Nc2ccccc2)S(=O)(=O)CCO1 |  | 0.891 µM (active) |  |
| Cc1cc(Cl)ccc1-c1nc(NCCN(C)C)nc2ccsc12 |  |  | 11.6% (inactive) |
| N#Cc1cccc(NC(=O)c2cc(C3CCCCN3C(=O)CCc3ccccc3)on2)c1 (centres undefined) |  |  | 1.36% (inactive) |
| O=C(Nc1cc(Br)ccc1F)c1nc[nH]c1C(=O)NCc1ccccc1 |  |  | -10.4% (inactive) |
| CC(=O)c1ccc(-c2cnc3c(NC=O)cc(-c4cccc(NS(C)(=O)=O)c4)cn23)cc1 |  | 11.2 µM (active) |  |
| COc1ccc(CC(=O)NC(C)CCc2ccccc2)cc1 (centres undefined) |  |  | 2.27% (inactive) |
| Cc1ncc(CO)c(/C=N/NC(=O)c2cccc(S(=O)(=O)N3CCCC3)c2)c1O |  |  | -12.6% (inactive) |
| CCOc1ccc(/C=N\NC(=O)c2c(C)nc3cc(C)ccn23)cc1 |  |  | -22.5% (inactive) |
| COc1cccc(-c2nc(Nc3ccncc3)c3ccccc3n2)c1 |  |  | 11.8% (inactive) |
| C#CCSc1nnc(-c2sc3ccccc3c2Cl)o1 |  | 11.2 µM (active) |  |
| COc1ccc(NC(=O)c2cnc(NS(=O)(=O)c3ccccc3)nc2)cc1 |  |  | -2.69% (inactive) |
| CC(C)(C)S(=O)N1Cc2cc(C(=O)NCCCN3CCOCC3)nc(-c3cccc(-c4cc5ccccc5o4)c3)c2[C@H]1CCO (some centres undefined) |  |  | 14.1% (inactive) |
| CC(=O)N1CCc2c(sc(NC(=O)CCS(=O)(=O)c3ccccc3)c2C#N)C1 |  | 12.6 µM (active) |  |
| C/C(=N\NC(=O)c1ccccc1F)c1ccccn1 |  | 2 µM (active) |  |
